Compound activity deposited in PubChem by National Center for Advancing Translational Sciences (NCATS).
The full list was thinned out, with hits kept by preference.
HttQ103 aggreg: mutant huntingtin aggregation inhibition. PC12 HttQ103-GFP aggregates, Acumen cytometry, 40 h. Potency, µM (titrated, usually from 46.1 µM), for inactives: at the top dose activity change, negative = inhibition, hits mostly inhibitors. 220,000 compounds, 1.1% hits; further: potency means the concentration at half of the fitted maximal effect; on the % scale 0 is the no-effect control and ±100 the full control effect; nearly all actives have a fitted effect of over 60% in size
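PC12 cells stably carrying ecdysone-inducible HTT exon 1 Q103–GFP were induced with tebufenozide (100 nM final) and treated with library compounds in titration. GFP aggregates in lysates were counted by laser scanning cytometry.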
HTT cytoprotect: cytoprotection in Huntington HTT-Q103 PC12 cell model | AID 1471 | Potency, µM (titrated, usually from 56.4 µM), for inactives: cytoprotection (ATP increase), actives largely listed as activators | PC12 HTT-Q103 induced, cytoprotection, ATP luminescence, 40 h | 230,000 compounds, 0.14% hits; further: potency means the concentration at half of the fitted maximal effect; % of control where 0% means no effect; nearly all actives have a fitted effect of over 45% in size
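Readout: ATPlite luminescence (ATP level). Model: stable PC12, inducible Htt exon1 Q103-GFP. Inducer: tebufenozide, 100 nM final. Compounds: dose series. No G418 in medium.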
PNC assembly inh: perinucleolar compartment assembly inhibition; PC3M PTB-GFP, PNC prevalence imaging, 16 h; active compounds read low; activity change (PNC), negative = inhibition, % at 10 µM; 140,000 compounds, 3.1% hits;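 active means readout at or below -70, meaning at least 70% loss of cells showing the perinucleolar compartment, a nuclear body marking cancer cells; inconclusive means readout between -30 and a set limit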;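 further: plate controls were DMSO wells for no effect and camptothecin positive control wells for full effect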
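PC3M cells stably expressing PTB-GFP, 750–1000 cells/well, treated 16 h at 37 °C with compound (23 nl of library stock), in duplicate. After paraformaldehyde fixation and Hoechst stain, imaged at 20x; PNC prevalence scored by image analysis.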
Active calls of the source: *; u = inconclusive; x = no result shown; [ ] = remark or other dose. Unless noted, the call rests on the fitted dose curve; in most records, active means well fitted curve in the direction sought with a large enough effect; inconclusive means small, poorly fitted or top-dose-only effect, or another doubt; inactive means no such curve, though single readings can be large; an effect the other way counts as inactive or inconclusive.

SMILES	HttQ103 aggreg	HTT cytoprotect	PNC assembly inh
O=C(c1cnc(N2CCN(c3ccccn3)CC2)c2ccccc12)N1CCN(c2cccc(Cl)c2)CC1	7.9µM*	-71%	x
CC(=O)c1n[nH]nc1Nc1nc(C)cc(C)n1	10%	-13%[10 µM]	-29
Cc1ccccc1/C=C/c1nc2ccccc2c(=O)n1CCc1ccccc1	u	-22%[10 µM]	9
CCc1cc2ccc(C)cc2nc1SCC(=O)NNC(=O)c1ccco1	-13%	29%[10 µM]	u
COC(=O)C1CC(Cl)CN1c1ncc(C(F)(F)F)cc1Cl (centres undefined)	1%	0%	x
Cc1nc2ccccc2n1CC(=O)N1CC(=O)Nc2ccccc21	-10%	11%	25
O=C(/C=C/c1ccco1)N/C(=C\c1ccccc1)C(=O)NCCc1nc2ccccc2[nH]1	29%	9%[10 µM]	u
O=C(O)c1ccc2c3c(cccc13)C(=O)N(c1ccccc1)C2=O	8%	20%	x
Cc1ccc(NC2=C(Cl)C(=O)c3ccccc3C2=O)cc1	10µM*	-29%[10 µM]	-14
CCC1=Nc2cc(C(=O)NCc3ccco3)ccc2Sc2ccccc21	10%	-46%[10 µM]	-7
COc1cc(C)c(/C=C(\C#N)C(=O)Nc2ccc(C)cc2)cc1C(C)C	2%	15%[10 µM]	13
COc1ccc(C(=O)/C=C/N(C)C)cc1	22%	-21%[10 µM]	-80*
Cc1nn(-c2ccccc2)c2c1C(c1ccc([N+](=O)[O-])cc1)N1C(=N2)C(=O)Nc2ccccc21 (centres undefined)	13µM*	-19%[10 µM]	-10
O=C(Nc1cccc(-c2nc3cccnc3s2)c1)C1c2ccccc2Oc2ccccc21	10%	x	-119*
O=C(Nc1cccc(Oc2ccc3c(c2)C(=O)NC3=O)c1)c1ccco1	-16%	-4%	-92*
CCOC(=O)C(c1ccc(OC)c(OC)c1)C1c2ccccc2C=C(C)N1C(=O)OC (centres undefined)	x	-12%[10 µM]	x
COC1C=CC(CNC(=O)c2cc3c(=O)n4cccc(C)c4nc3n2C)(OC)O1 (centres undefined)	-3%	-39%	x
CCOC(=O)c1ccc(NC(=O)CSc2ccc(-c3cccnc3)nn2)cc1	-11%	-10%	x
COc1ccccc1NC(=O)N1C2CCCC1CC(NC(=O)c1ccccc1)C2 (centres undefined)	3%	26%	x
CC(C)CC(=O)N1CCN(S(=O)(=O)c2ccc(F)cc2)CC1	-19%	-13%[10 µM]	-119*
CSc1ccccc1OC1CCN(Cc2ccccc2)CC1	-13%	-1%[10 µM]	-109*
CCC1SC2=NCN(c3ccccc3)CN2C1=O (centres undefined)	-5%	-9%	28
Nc1nc2ccccc2n1C(=O)c1ccccc1	-6%[9.22 µM]	-69%[10 µM]	x
O=C(Cn1nc(C(F)(F)F)cc1C1CC1)NCc1ccccc1F	-9%	x	-26
COc1cccc(C(=O)Nc2ccc(NC(C)=O)cn2)c1	-4%	-23%[10 µM]	-116*
SMILES	HttQ103 aggreg	HTT cytoprotect	PNC assembly inh
CCOC(=O)c1cnn2c(N)c(C#N)nnc12	6%	6%	-117*
CCCCOc1ncnc2c1[nH]c1ccc(OCC)cc12	1%	-23%	9
COc1ccc(CC(NC(C)=O)C(=O)NC2CCN(c3nnnn3-c3ccccc3)CC2)cc1 (centres undefined)	18%	-16%[10 µM]	-10
Cc1ccc(S(=O)(=O)N(C)Cc2cc3ccccc3[nH]c2=O)cc1	-13%	-10%[0.074 µM]	-99*
CCOC(=O)c1sc(=S)n(-c2ccccc2)c1N	-13%	-12%[10 µM]	-20
CCCCOc1ccc(/C=C/C(=O)Nc2ccc(C(N)=O)cc2)cc1	10%	x	-10
COC(=O)Nc1ccc(Oc2ccccc2)cc1	-19%	-23%	-93*
Cn1cc(C=C2C(=O)OC3(CCCCC3)OC2=O)c2ccccc21	-8%[9.22 µM]	9%[10 µM]	x
COC(=O)c1c(NC(NC(=O)C(C)(C)C)C(Cl)(Cl)Cl)sc2c1CCC2 (centres undefined)	3%	-23%	2
COC(=O)c1cnc(Nc2cccc(C(F)(F)F)c2)c([N+](=O)[O-])c1	-31%[9.22 µM]	-12%[10 µM]	x
CCCCC/C=C\C=C\[C@@H](O)CCCCCCCC(=O)O	x	-19%	x
CN(C)c1ccc(/C=N/NC(=O)C(=O)/C=C2\NC3(CCCC3)Cc3ccccc32)cc1	6%	x	-109*
COc1ccc(NC(=O)CNS(=O)(=O)c2ccc(Cl)cc2)cc1OC	-11%	x	-114*
COC(=O)c1ccc(OCC2c3cc(OC)c(OC)cc3CCN2C(=O)C2CC2)cc1 (centres undefined)	12%	-23%	24
Cc1cc(C)c(S(=O)(=O)Nc2cc(SCC(=O)O)c(O)c3ccccc23)cc1C	-6%	-18%[10 µM]	u
CC(=O)C1=NN(c2ccccc2)C(c2cccs2)N1c1ccc(N(C)C)cc1 (centres undefined)	u	-16%	-22
